Laboratory results reported in the supplement of paper PMC12636033.
± gives the standard deviation of the averaged measurements. Whole data set: some 33,000 sequences, median “E-score (rank enrichment, -0.5 to 0.5)” near -0.0028, cut for the highest 2% near 0.23. The entries come from a sample that favours the highest values as a whole.

test system: 2Sb-muMax20 (muMax20 with two 1,3-bis(methyl)benzene Cys staples, A13C/A17C and Q88C/A92C, C-terminal Lys); assay: PBM 8-mer E-score (E-score (rank enrichment, -0.5 to 0.5)); higher = stronger preferential binding
Procedure: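 Protein binding microarray (universal PBM chip covering all 10-mers in fixed probe flanks) with chemically synthesized human Max(13-93) bHLH-LZ analogs (not full-length Max) bearing noncanonical residues (hArg, Tha, Aib, Nle at 65) and aromatic Cys staples. Read-out per 8-mer (and its reverse complement): E-score (rank-based enrichment, -0.5 to 0.5) and Z-score of median probe intensity.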

Sequence	PBM 8-mer E-score
GACGTGCC	-0.174 ± 0.023
CTATACTA	0.169 ± 0.015
ATTAATTA	0.263 ± 0.034
ACTCTGCT	-0.214 ± 0.017
AAACACAA	0.153 ± 0.0061
GATGTTTA	0.12 ± 0.03
ATTTTGTG	0.0967 ± 0.078
ACATATAG	0.131 ± 0.031
GAGGTATA	0.144 ± 0.025
AGCATTAC	-0.0652 ± 0.011
CAGAATTA	-0.00473 ± 0.0023
AAATAATC	-0.0306 ± 0.048
GGCCCGAC	-0.223 ± 0.016
ATACGTTG	0.11 ± 0.057
CAAGGGGA	0.24 ± 0.015
CATTAATA	0.148 ± 0.024
GCATCTGA	-0.135 ± 0.0046
ATCGTAAG	0.0321 ± 0.021
AATTGGAG	0.0796 ± 0.067
TGACACAA	0.239 ± 0.0028
CAATTGGG	0.233 ± 0.044
GTTCGCTA	-0.0331 ± 0.033
ATGGTAAC	0.184 ± 0.066
ATCCCGAG	-0.0644 ± 0.021
ATGGATTA	-0.131 ± 0.0052

Sequence	PBM 8-mer E-score
AATGCATT	0.282 ± 0.018
AAACATAC	0.199 ± 0.015
CCACAGAG	-0.0457 ± 0.076
CACCTCTG	-0.0833 ± 0.03
ACTTTATC	0.00955 ± 0.014
AACGTGCC	0.0151 ± 0.03
CCCAATTA	0.221 ± 0.021
GCATAGTA	0.234 ± 0.05
ATGCATTG	0.133 ± 0.0027
ATTAATTG	0.175 ± 0.039
AGCCTTCA	0.149 ± 0.085
CCACCTTC	0.0963 ± 0.024
CATAACTA	0.0553 ± 0.058
AGCCCACC	-0.043 ± 0.018
GTGCATTA	0.0825 ± 0.077
AATGAATA	0.156 ± 0.018
CTCCCCCA	-0.142 ± 0.09
GCACGTTA	0.1 ± 0.012
CGTAGAAA	-0.0374 ± 0.016
ACCGCTTC	-0.17 ± 0.019
AACATCGA	0.0919 ± 0.039
GGACAGAC	-0.211 ± 0.04
GATGACCC	-0.157 ± 0.019
ACTGCAGC	0.0488 ± 0.072
ATATAGCA	0.175 ± 0.016

Sequence	PBM 8-mer E-score
CTTAATAA	-0.0695 ± 0.0064
AACCATTA	0.276 ± 0.005
CGCTACTC	-0.172 ± 0.031
ACTCCCCA	0.309 ± 0.0089
TAACGTGA	-0.0146 ± 0.035
ACCTTTAT	0.02821 ± 0.00021
GCCGGTTA	-0.0245 ± 0.051
GGGGTCAA	0.109 ± 0.11
ATGTCCCC	0.0908 ± 0.0075
AATAACCG	0.0384 ± 0.018
ACGTGTGA	0.0598 ± 0.014
CTCGGCGA	-0.0762 ± 0.055
ACACATAT	0.124 ± 0.021
ACTCTTTC	0.0291 ± 0.035
CTAATTAC	0.139 ± 0.051
TATGGGGA	0.28 ± 0.014
ACTTGGGA	-0.129 ± 0.03
ACGATAAA	0.014 ± 0.017
ATGCATCA	0.332 ± 0.0056
ATCAAGAA	0.121 ± 0.044
AAAGCGCA	0.0962 ± 0.09
GTTCCGTA	-0.187 ± 0.024
AAAGCAAT	0.268 ± 0.011
TACACATA	0.268 ± 0.019
ACGTCGGC	0.0307 ± 0.079

Sequence	PBM 8-mer E-score
GCTACTAC	0.233 ± 0.0041
GCATAATA	0.195 ± 0.083
CGACGTGA	0.0209 ± 0.0095
CAAGAGTC	-0.073 ± 0.074
CTATTAAA	0.125 ± 0.055
CACCAGAA	-0.00913 ± 0.061
AACAACAC	0.2764 ± 0.0019
TCTCGCCA	0.0619 ± 0.024
TAGACAAA	0.053 ± 0.034
CCCACGCG	0.221 ± 0.031
ACAAAACG	0.262 ± 0.006
ATCAGCCA	-0.0692 ± 0.065
GAACATAA	0.198 ± 0.058
ATCACGTA	0.163 ± 0.032
ACCTTCCG	0.156 ± 0.054
CACCCAAA	0.211 ± 0.02
AGATGTTG	-0.0885 ± 0.12
CCCACTCC	0.241 ± 0.017
AAACCCCA	0.232 ± 0.033
AGCAGAGG	-0.0143 ± 0.0075
CCCCTCCC	0.297 ± 0.13
GTCCCCGA	0.0628 ± 0.032
AGGAACTG	-0.188 ± 0.049
ATATACTC	0.173 ± 0.053
ATGAATTC	0.133 ± 0.015

Sequence	PBM 8-mer E-score
GAAGCGAC	-0.0841 ± 0.007
AAACATAG	0.0193 ± 0.016
ATACGTAT	0.407 ± 0.031
CGAATCAA	0.2677 ± 0.00054
CCCCCAAA	-0.215 ± 0.027
CATACGAG	0.039 ± 0.023
ACCCATCA	0.114 ± 0.044
CGAATGCG	-0.0308 ± 0.079
CCCCTCCG	0.00173 ± 0.08
ACGTGTGC	0.2375 ± 0.00032
AATCACAG	-0.0581 ± 0.1
ATTAGTCA	0.172 ± 0.041
AAGGCAGA	-0.0447 ± 0.097
CATCATGA	0.0474 ± 0.048
AAGGTATT	0.0792 ± 0.027
CCGTGCAA	-0.0691 ± 0.042
ACGGGTAA	0.0152 ± 0.05
AATAAGTA	0.285 ± 0.0052
AATTTATA	0.248 ± 0.02
GAGACGCA	0.0251 ± 0.025
ACACAACG	0.0437 ± 0.0021
GGAGTAGA	0.139 ± 0.0065
ACCCCAAG	0.271 ± 0.016
TATACAAA	0.176 ± 0.037
AGCATTAT	0.224 ± 0.0032

Sequence	PBM 8-mer E-score
GATGCGTA	0.126 ± 0.054
AATATGTG	0.139 ± 0.033
ACGCGCGC	0.1365 ± 0.00093
CACGTGGG	0.438 ± 0.0088
TATAACCA	0.125 ± 0.024
GGCTTCGA	-0.0528 ± 0.016
GGGCAGAC	-0.0224 ± 0.074
GCCCCAAC	0.315 ± 0.0087
ACTAGCCT	0.134 ± 0.035
CATAATAG	0.258 ± 0.0042
AATTGAAC	-0.0329 ± 0.083
CAATGCTC	-0.0184 ± 0.021
AAGTATAC	0.236 ± 0.038
CACATTTC	0.141 ± 0.013
ATTTAAAC	0.167 ± 0.021
ATGGGATA	0.145 ± 0.0055
AATTATTC	0.0609 ± 0.0053
AAACCCTG	0.029 ± 0.12
ACAAGAAC	0.152 ± 0.045
CATCGTTC	-0.12 ± 0.012
CCCCAACA	0.256 ± 0.061
TTCCTCAA	-0.0714 ± 0.003
ACTCCGAC	-0.182 ± 0.046
GCCGTCAA	-0.0475 ± 0.027
ACTACACG	0.0218 ± 0.034

Sequence	PBM 8-mer E-score
AGAACCAG	-0.11 ± 0.019
AACGTGCG	0.152 ± 0.016
ACGCATAT	0.246 ± 0.0099
ATTGGTTC	0.0837 ± 0.026
TGAAACAA	0.261 ± 0.053
ACGAGACG	0.0104 ± 0.13
TGAAGAAA	-0.0313 ± 0.065
GGCAATAC	-0.0237 ± 0.039
ATATCGAT	0.23 ± 0.013
ATAATTAA	0.141 ± 0.023
CCCCCATA	0.0403 ± 0.02
ACTTTCGA	0.0801 ± 0.036
CCGCCCGG	-0.235 ± 0.023
CGACGTGC	-0.0806 ± 0.038
ACGTATGC	0.238 ± 0.066
CCCCGGCG	-0.233 ± 0.056
CCACGTGC	0.376 ± 0.054
ATTAACAA	0.154 ± 0.00047
GCACGTGC	0.4793 ± 0.0038
AACATATC	0.124 ± 0.0061
AACCCCAC	0.177 ± 0.082
GATCAATC	-0.0898 ± 0.043
CAAATTGG	0.0841 ± 0.087
CATACTCG	0.0129 ± 0.075
GGGGTATA	0.217 ± 0.071

Sequence	PBM 8-mer E-score
TACGAGGA	0.169 ± 0.069
AACACGTG	0.4538 ± 0.0037
ATATATAC	0.289 ± 0.038
CATTGCTA	0.102 ± 0.021
GCTGTCGA	-0.165 ± 0.0033
ACGTGTTG	0.258 ± 0.013
CACGCGGG	0.115 ± 0.007
AGTGCTGC	-0.166 ± 0.021
AGTCAATA	0.09 ± 0.0033
CTATAATA	0.0375 ± 0.0029
AATGTATA	0.269 ± 0.02
CTTGATTA	0.159 ± 0.039
TATAATCA	0.263 ± 0.0093
CTATATAC	0.214 ± 0.027
ACTAGTAT	0.201 ± 0.067
ATCACCCG	-0.202 ± 0.044
ATAATGGA	0.185 ± 0.0033
CAAACTAA	0.0893 ± 0.026
ACGCCCCA	0.287 ± 0.062
ATCCACAA	0.0617 ± 0.059
ACCATTAA	0.298 ± 0.038
AGAATTGA	-0.00649 ± 0.005
CCATGTAG	0.172 ± 0.0065
ACAATAAA	0.157 ± 0.082
GTGTTTTA	0.098 ± 0.036

Sequence	PBM 8-mer E-score
ACTCCCAA	0.141 ± 0.025
GATAATTA	0.0844 ± 0.0069
AGAAACAC	0.0175 ± 0.091
GACATATA	0.0756 ± 0.061
TCCTACGA	-0.0774 ± 0.011
AGCTAAAA	-0.0318 ± 0.011
ATTAATGG	0.0434 ± 0.0092
AACAGTTC	0.0164 ± 0.036
ATTAAATA	0.208 ± 0.023
AAACTTGC	0.254 ± 0.025
AGTTGCTA	0.0844 ± 0.05
AGACGTGC	-0.124 ± 0.021
AACCGGCC	-0.167 ± 0.021
CCAGGGGG	-0.31 ± 0.076
CCCATAAG	0.277 ± 0.06
CGCCACAC	-0.107 ± 0.0099
ATGAAATA	0.169 ± 0.024
AATATCGT	0.091 ± 0.0052
CCCCCTCA	0.0422 ± 0.049
TATATCCA	0.157 ± 0.048
